Assay results from article PMC11062922 (Nature Chemical Biology, 2023).
Read-outs that look alike come from different tables or passages of the source.

Tests used:
Set-up in all cases: species or system human, MV4-11 + K-562 + COLO205 + SK-N-BE2 + OVCAR-8
[1] = tested on: CSNK1A1; details: read-out: apparent Kd, compound concentrations: 100 nM and 1000 nM (sheet 'Samples'), n = 1
[2] = tested on: CSNK1D; details: read-out: apparent Kd, n = 1
[3] = tested on: CSNK1E; details: read-out: apparent Kd, n = 1
[4] = tested on: MAPK11; details: read-out: apparent Kd, n = 1
[5] = tested on: MAPK14; details: read-out: apparent Kd, n = 1
[6] = tested on: MAPKAPK2; details: read-out: apparent Kd, n = 1
[7] = tested on: RIPK2; details: read-out: apparent Kd, compound concentrations: 100 nM and 1000 nM (sheet 'Samples'), n = 1
[8] = tested on: CLK1; details: read-out: apparent Kd; compound concentrations:100 nM and 1000 nM (sheet 'Samples'); n = 1
[9] = tested on: CLK4; details: read-out: apparent Kd, n = 1
[10] = tested on: GSK3A; details: read-out: apparent Kd; compound concentrations:100 nM and 1000 nM (sheet 'Samples'); n = 1
[11] = tested on: GSK3B; details: read-out: apparent Kd; compound concentrations:100 nM and 1000 nM (sheet 'Samples'); n = 1
[12] = tested on: MAPK10; details: read-out: apparent Kd; compound concentrations: 100 nM and 1000 nM (sheet 'Samples'), CATDS: 9.1300875893450595E-2; n = 1
[13] = tested on: MAPK8; details: read-out: apparent Kd; compound concentrations: 100 nM and 1000 nM (sheet 'Samples'), CATDS: 4.9540433468536101E-2; n = 1
[14] = tested on: MAPK9; details: read-out: apparent Kd; compound concentrations: 100 nM and 1000 nM (sheet 'Samples'), CATDS: 8.0964581891509499E-2; n = 1
[15] = tested on: NLK; details: read-out: apparent Kd; compound concentrations: 100 nM and 1000 nM (sheet 'Samples'), CATDS: 7.7822094948188494E-2; n = 1
[16] = tested on: RIPK3; details: read-out: apparent Kd; compound concentrations: 100 nM and 1000 nM (sheet 'Samples'), CATDS: 4.8358331607940903E-2; n = 1
[17] = tested on: MAP2K2; details: read-out: apparent Kd; compound concentrations:100 nM and 1000 nM (sheet 'Samples'); n = 1
[18] = tested on: RAB6A;RAB6B; details: read-out: apparent Kd; compound concentrations:100 nM and 1000 nM (sheet 'Samples'); n = 1
[19] = tested on: IARS; details: read-out: apparent Kd; compound concentrations:100 nM and 1000 nM (sheet 'Samples'); n = 1
[20] = tested on: NQO1; details: read-out: apparent Kd; compound concentrations:100 nM and 1000 nM (sheet 'Samples'); n = 1
[21] = tested on: CSNK2A2; details: read-out: apparent Kd; compound concentrations: 100 nM and 1000 nM (sheet 'Samples'), CATDS: 0.28231341025767498; n = 1
[22] = tested on: PDXK; details: read-out: apparent Kd; compound concentrations: 100 nM and 1000 nM (sheet 'Samples'), CATDS: 0.33190254365372501; n = 1
[23] = compound concentrations:100 nM and 1000 nM (sheet 'Samples')

Q: Which potency estimated from few doses ([1]; CATDS: 9.6046167396209803E-2) does the source give for `CC1(C)CC(n2cnc(-c3ccc(F)cc3)c2-c2ccnc(N)n2)CC(C)(C)N1` [SB-221466] here?
A: 694 nM

Q: What about the potency estimated from few doses ([2]; compound concentrations: 100 nM and 1000 nM (sheet 'Samples'), CATDS: 0.25228114630202902) of the same compound?
A: 37.6 nM

Q: And the potency estimated from few doses ([3]; compound concentrations: 100 nM and 1000 nM (sheet 'Samples'), CATDS: 0.19281480161649001)?
A: 65.4 nM

Q: And the potency estimated from few doses ([4]; compound concentrations: 100 nM and 1000 nM (sheet 'Samples'), CATDS: 9.0675457178051394E-2)?
A: 958 nM

Q: And the potency estimated from few doses ([5]; compound concentrations: 100 nM and 1000 nM (sheet 'Samples'), CATDS: 0.38213111916194098)?
A: 18.8 nM

Q: What about the potency estimated from few doses ([6]; compound concentrations: 100 nM and 1000 nM (sheet 'Samples'), CATDS: 0.16941172485113901) of the same compound?
A: 89.6 nM

Q: And the potency estimated from few doses ([7]; CATDS: 0.10111059470888201)?
A: 537 nM

Q: Which results are given for `COc1ccc(CSc2nnc(-c3ccc4ncsc4c3)o2)cc1C(F)(F)F` [TPKI-91]?
A: potency estimated from few doses [8]: 549 nM; potency estimated from few doses [9, 23]: 599 nM; potency estimated from few doses [10]: 131 nM; potency estimated from few doses [11]: 72.5 nM

Q: Which results are given for `CCc1cccc(NC(=O)Nc2ccc(Oc3ccc4nc(NC(=O)OC)[nH]c4c3)cc2)c1` [GW673715X]?
A: potency estimated from few doses ([2]; compound concentrations: 100 nM and 1000 nM (sheet 'Samples'), CATDS: 0.27728092810056698): 739 nM; potency estimated from few doses ([3]; compound concentrations: 100 nM and 1000 nM (sheet 'Samples'), CATDS: 0.214439081495093): 1270 nM; potency estimated from few doses ([5]; compound concentrations: 100 nM and 1000 nM (sheet 'Samples'), CATDS: 0.234253056752116): 1030 nM; potency estimated from few doses ([6]; compound concentrations: 100 nM and 1000 nM (sheet 'Samples'), CATDS: 0.28890607877709801): 685 nM

Q: For `CN1CCC(n2cnc(-c3ccc(F)cc3)c2-c2ccnc(Nc3ccccc3)n2)CC1` [SB-236687], which potency estimated from few doses ([1]; CATDS: 5.98984637657098E-2) is on record?
A: 341 nM

Q: And the potency estimated from few doses ([2]; compound concentrations: 100 nM and 1000 nM (sheet 'Samples'), CATDS: 0.13245154437339501)?
A: 30.3 nM

Q: What about the potency estimated from few doses ([3]; compound concentrations: 100 nM and 1000 nM (sheet 'Samples'), CATDS: 9.7404692081277694E-2) of the same compound?
A: 66.2 nM

Q: And the potency estimated from few doses [12]?
A: 79 nM

Q: What about the potency estimated from few doses ([4]; compound concentrations: 100 nM and 1000 nM (sheet 'Samples'), CATDS: 7.8830615244885299E-2) of the same compound?
A: 122 nM

Q: And the potency estimated from few doses ([5]; compound concentrations: 100 nM and 1000 nM (sheet 'Samples'), CATDS: 0.23867511815935299)?
A: 6.98 nM

Q: What about the potency estimated from few doses [13] of the same compound?
A: 1080 nM

Q: What about the potency estimated from few doses [14] of the same compound?
A: 112 nM

Q: What about the potency estimated from few doses [15] of the same compound?
A: 127 nM

Q: And the potency estimated from few doses ([7]; CATDS: 6.8515245953885195E-2)?
A: 196 nM

Q: What about the potency estimated from few doses [16] of the same compound?
A: 1330 nM

Q: Which potency estimated from few doses [2, 23] does the source give for `CCc1ccc(Oc2nccc(-c3c(-c4ccc(F)cc4)ncn3C3CCNCC3)n2)cc1` [SB-242719] here?
A: 419 nM

Q: And the potency estimated from few doses [3, 23]?
A: 760 nM

Q: And the potency estimated from few doses [17]?
A: 2280 nM

Q: What about the potency estimated from few doses [4, 23] of the same compound?
A: 779 nM

Q: And the potency estimated from few doses [5, 23]?
A: 24.4 nM

Q: What about the potency estimated from few doses [6, 23] of the same compound?
A: 13.3 nM

Q: What about the potency estimated from few doses [18] of the same compound?
A: 1360 nM

Q: What does the source list for `Fc1ccc(-c2ncn(C3CCNCC3)c2-c2ccnc(Oc3ccc(Oc4ccccc4)cc3)n2)cc1` [SB-245392]?
A: potency estimated from few doses [2, 23]: 616 nM; potency estimated from few doses [3, 23]: 1200 nM; potency estimated from few doses [19]: 2110 nM; potency estimated from few doses [5, 23]: 571 nM; potency estimated from few doses [20]: 1710 nM

Q: Which results are given for `Nc1ncnc2[nH]c(-c3ccccc3)nc12` [AH5015_KCGS]?
A: potency estimated from few doses ([9]; compound concentrations: 100 nM and 1000 nM (sheet 'Samples'), CATDS: 0.40901388179724202): 1090 nM; potency estimated from few doses [21]: 2320 nM; potency estimated from few doses [22]: 1610 nM

Q: How did the potency estimated from few doses [2, 23] turn out when `Fc1ccc(-c2ncn(C3CCNCC3)c2-c2ccnc(Oc3ccc(-c4ccccc4)cc3)n2)cc1` [SB-245391] was run?
A: 486 nM

Q: And the potency estimated from few doses [3, 23]?
A: 1840 nM

Q: What about the potency estimated from few doses [5, 23] of the same compound?
A: 424 nM

Q: And the potency estimated from few doses [6, 23]?
A: 116 nM
